MEX-5 binding – MEX-5 zinc finger RNA-binding disruptors – biochemical, C. elegans, fluorescence polarization, MLPCN library, primary screen | AID 1832, 2009 | MEX-5/FITC-TCR2 RNA binding; hits give low values | 300,000 tested, 0.38% active | activity score (negative = inhibition of binding), % at 10 µM | Zinc finger protein mex-5 (Caenorhabditis elegans), Q9XUB2;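 active means inhibition past about -25% in most replicates, and total fluorescence under double the plate's negative control median, limit read from the data; inconclusive means replicates evenly split on the limit, or fluorescence at least double controls; inactive means too little inhibition in most replicates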;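 further: 0% = DMSO and -100% = 5 µM competing unlabeled TCR2 RNA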
CR mimetic SO – reduction of superoxide in aged yeast, primary screen, HTS | 330,000 tested, 0.18% active | S. cerevisiae aged cells, superoxide DHE fluorescence; hits give low values | AID 2690, 2010 | superoxide response (% of plate mean), % at 10 µM;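 active means superoxide response under a set limit, about three screen SD below normal, cut at about 65% in these data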;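 further: yeast aged for seven days with compound at 30 °C before DHE staining; 100% = average MFI of all compound-treated wells on the plate with controls excluded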
BCLXL inh – inhibitors of human Bcl-xL, primary screen, biochemical, fluorescence polarization, HTS; GST-Bcl-xL / FITC-Bim BH3 peptide fluorescence polarization; inhibition, % at 10.9 µM; 320,000 tested, 0.7% active; AID 2129, 2009;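 active means inhibition above the mean of all tested compounds plus 3 SD, cutoff set per campaign, cut at about 30% in these data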;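 further: 0% = DMSO wells and 100% = unlabeled Bim-BH3 peptide competitor; inhibitors lower millipolarization by displacing the labeled peptide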
LANA-H2A inh – blockers of LANA interaction with H2A/H2B – biochemical, FP readout, HTS, primary screen; inhibition, % (test concentration not listed); 320,000 tested, 0.6% active; cell-free LANA-H2A/H2B peptide, fluorescence polarization; in the data active means inhibition mostly above about 10%, no sharp cut-off; inactive means mostly below about 6.7%
GLD-1 TGE inh – GLD-1/TGE RNA complex disruptors, primary screen, biochemical, fluorescence polarization. Female germline-specific tumor suppressor gld-1 (Caenorhabditis elegans), Q17339. purified GLD-1 + fluorescein TGE RNA. inhibition, % at 5.96 µM. 320,000 tested, 0.44% active. AID 2280, 2010;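 active means percent inhibition above a per-plate cutoff, the plate mean of test compounds plus 3 SD, cut at about 30% in these data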;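 further: 0% = DMSO wells with GLD-1 and probe and 100% = wells lacking GLD-1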
MCL1-BIM inh – inhibitors of MCL1 binding to BIM-BH3, primary screen, biochemical, fluorescence polarization; inhibition, % at 10.9 µM; GST-MCL1 / FITC-Bim-BH3 fluorescence polarization; Induced myeloid leukemia cell differentiation protein Mcl-1 (Homo sapiens), Q07820; 320,000 tested, 0.68% active;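 active means inhibition above the mean inhibition of all tested compounds plus 3 SD, set per campaign, cut at about 40% in these data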;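 further: 0% = DMSO wells and 100% = unlabeled Bim-BH3 peptide control; higher means more loss of mP so more displacement of Bim peptide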
Target sequence (Q07820 whole entry, looked up): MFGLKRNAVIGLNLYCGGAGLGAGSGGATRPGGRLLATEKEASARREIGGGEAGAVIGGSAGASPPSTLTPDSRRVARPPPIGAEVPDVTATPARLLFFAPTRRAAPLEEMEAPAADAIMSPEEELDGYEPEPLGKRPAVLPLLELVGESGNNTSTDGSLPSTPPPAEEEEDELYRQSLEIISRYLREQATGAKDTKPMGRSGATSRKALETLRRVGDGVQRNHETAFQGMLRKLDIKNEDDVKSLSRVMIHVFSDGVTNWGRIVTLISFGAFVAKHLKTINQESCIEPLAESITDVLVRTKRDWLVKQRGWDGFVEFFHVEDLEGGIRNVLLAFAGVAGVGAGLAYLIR
BCLXL inh confirm – Bcl-xL inhibitors blocking Bim BH3 binding, confirmation, counter-screen for MCL1 inhibitor project, biochemical, fluorescence polarization. AID 2166, 2009. shares compounds with MCL1-BIM inh. 1,700 tested, 54% active. inhibition, % at 10.9 µM. GST-Bcl-xL / FITC-Bim BH3 peptide FP binding;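 active means inhibition above a cutoff equal to the mean inhibition of all tested compounds plus 3 SD, cut at about 30% in these data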;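 further: 0% = DMSO wells and 100% = unlabeled Bim BH3 control peptide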
MCL1 BIM confirm – inhibitors of MCL1 binding to BIM-BH3, confirmation, biochemical, fluorescence polarization, triplicate; shares compounds with MCL1-BIM inh; GST-MCL1 / FITC-Bim-BH3 fluorescence polarization; inhibition, % at 10.9 µM; 1,700 tested, 61% active; AID 2168, 2009;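 active means inhibition above the average of all tested compounds plus 3 SD, cut at about 40% in these data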;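 further: 0% = DMSO wells and 100% = unlabeled Bim-BH3 control peptide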
Active calls of the source: *. Shown are actives, neighbours in structure and some others; about 1.9% of the full set was active somewhere.

`O=[N+]([O-])c1ccc2nc(-c3ccc(OC(F)F)cc3)cn2c1` gave MEX-5 binding -3.3, CR mimetic SO 99.9, BCLXL inh 12.6, LANA-H2A inh 1.3, GLD-1 TGE inh 14.2, MCL1-BIM inh 93.5*, BCLXL inh confirm 0.6 and MCL1 BIM confirm 2.8.
`CC1(C)CC(=O)C2=C(C1)OC(N)=C([N+](=O)[O-])C2c1ccc(C#N)s1` (stereo unspecified) gave MEX-5 binding -2.1, CR mimetic SO 112.5, BCLXL inh 6.5, LANA-H2A inh 3.1, GLD-1 TGE inh 8.1 and MCL1-BIM inh 12.9.
Screening CC1(C)CC(=O)C2=C(C1)OC(N)=C(C#N)C21CCN(Cc2ccccc2)CC1 returned MEX-5 binding -14.9, CR mimetic SO 107.7, BCLXL inh 73.9*, LANA-H2A inh 1.5, GLD-1 TGE inh 30.3, MCL1-BIM inh 72.8*, BCLXL inh confirm 63.1* and MCL1 BIM confirm 69.8*.
`O=C(CN1CCSC1=O)N1CCN(S(=O)(=O)c2ccc(Cl)cc2)CC1` gave CR mimetic SO 76.3, BCLXL inh 2.5, LANA-H2A inh -1.3, GLD-1 TGE inh 3.2 and MCL1-BIM inh 4.5.
Screening CCOC(=O)CNc1ccc2c(c1)OCO2 returned MEX-5 binding -4.8, CR mimetic SO 102.3, BCLXL inh 154.3*, LANA-H2A inh 10.4, GLD-1 TGE inh 83.6*, MCL1-BIM inh 176.0*, BCLXL inh confirm 25.4 and MCL1 BIM confirm 38.5.
Screening CC1(C)CC(=O)C2=C(C1)OC(N)=C(C#N)[C@@H]2c1ccccc1[N+](=O)[O-] returned MEX-5 binding -68.0*, CR mimetic SO 105.6, BCLXL inh 163.2*, LANA-H2A inh 9.1, GLD-1 TGE inh 112.9*, MCL1-BIM inh 194.3*, BCLXL inh confirm 35.5* and MCL1 BIM confirm 45.5*.
Screening Cc1ccc(-c2cc(C(=O)Nc3ccccn3)c3ccccc3n2)o1 returned MEX-5 binding -0.9, CR mimetic SO 97.9, BCLXL inh 29.4, LANA-H2A inh 4.1, GLD-1 TGE inh 8.8, MCL1-BIM inh 47.0*, BCLXL inh confirm 32.1* and MCL1 BIM confirm 69.1*.
`Nc1c(Cl)ncnc1N/N=C/c1ccccn1` gave CR mimetic SO 82.3, BCLXL inh 15.2, LANA-H2A inh 10.4, GLD-1 TGE inh 18.9 and MCL1-BIM inh 23.2.
Screening FC(F)(F)c1cc(Cl)c2nc(-c3ccccc3)cn2c1 returned MEX-5 binding -1.9, CR mimetic SO 102.8, BCLXL inh 0.2, LANA-H2A inh -3.5, GLD-1 TGE inh 1.0 and MCL1-BIM inh -1.6.
For O=c1oc(-c2ccco2)nc2ccccc12 the results were MEX-5 binding -0.2, CR mimetic SO 106.7, BCLXL inh 4.8, LANA-H2A inh 1.8, GLD-1 TGE inh 8.5 and MCL1-BIM inh 2.9.
Screening O=C(Nc1cc(Cl)ccc1-n1cncn1)c1ccc([N+](=O)[O-])o1 returned MEX-5 binding -0.1, CR mimetic SO 80.2, BCLXL inh 9.3, LANA-H2A inh -5.4, GLD-1 TGE inh 2.8 and MCL1-BIM inh 10.6.
Screening CCN(CC)S(=O)(=O)c1ccc(Cl)c(NC(=O)COC(=O)c2nc3nc(C)cc(C)n3n2)c1 returned CR mimetic SO 98.9, LANA-H2A inh 2.2 and GLD-1 TGE inh 1.2.
